Screening data from PubChem BioAssay.
Shiga inhibitor: A qHTS for Small Molecule Inhibitors of Shiga Toxin. Vero cells, Shiga toxin protein synthesis inhibition reporter. inhibition, % at 38.7 µM. 290,000 compounds, 9.2% hits. AID 2315, 2010; in the data active = inhibition mostly above about 28%, no sharp cut-off; inactive = mostly below about 43%; also: 0% is about no effect
LmPK inhibitor: qHTS Assay for Inhibitors of Leishmania Mexicana Pyruvate Kinase (LmPK); Potency, µM (doses to about 57.5 µM), inactives show at the highest dose activity change, negative = inhibition, usual class: inhibitors; 290,000 compounds, 0.37% hits; purified LmPK, Kinase-Glo ATP luminescence, 1 h; Q27686; also: potency is read from the fitted curve at half-maximal effect; % is scaled to controls: 0 for no effect and ±100 for the full control effect
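Screened at intermediate enzyme activity to detect both inhibitors and activators: LmPK at 0.1 nM, with a 0.5 nM enzyme column as activation reference. PEP 0.5 mM, ADP 0.1 mM; ATP detected by luminescence after 1 h.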
Tb PYK inh: qHTS of Trypanosoma Brucei Inhibitors; pyruvate kinase (Trypanosoma brucei), Q57TT1; TbPYK enzyme, Kinase-Glo Plus ATP luminescence, 45 min; Potency, µM (top dose mostly 76.8 µM), inactives show top-dose activity, negative = inhibition, usual class: inhibitors; 410,000 compounds, 0.12% hits; also: potency is read from the fitted curve at half-maximal effect; % is scaled to controls: 0 for no effect and ±100 for the full control effect; nearly all actives have a fitted effect of over 50% in size
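T. brucei PYK with substrate was exposed to pin-transferred compounds across a concentration series, then started with 130 uM ADP (final). After 45 min at room temperature, Kinase-Glo Plus luminescence was read, normalized and curve-fitted.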
Sm TGR block: qHTS Assay for the Inhibitors of Schistosoma Mansoni Peroxiredoxins | purified TGR, DTNB reduction, TNB absorbance 405 nm | AID 485364, 2010 | Schistosoma mansoni thioredoxin glutathione reductase (TGR), Q962Y6 | 360,000 compounds, 3% hits | Potency, µM (titrated, usually from 114 µM), inactives show top-dose activity change, negative = inhibition, hits mostly inhibitors; also: potency is read from the fitted curve at half-maximal effect; % is scaled to controls: 0 for no effect and ±100 for the full control effect; nearly all actives have a fitted effect of over 60% in size
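Kinetic colorimetric format: TGR-catalysed, NADPH-driven DTNB reduction monitored via TNB absorbance. Enzyme dispensed at 20 nM; compound exposure 15 min at room temperature before reaction start.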
Giardia FBPA inh: qHTS Assay for Inhibitors of Fructose-1,6-bisphosphate Aldolase from Giardia Lamblia | purified Giardia FBPA | Potency, µM (doses to about 59.6 µM), without a hit: at the highest dose activity, negative = inhibition, hits mostly inhibitors | 290,000 compounds, 0.71% hits | AID 2451, 2010; also: potency is read from the fitted curve at half-maximal effect; % is scaled to controls: 0 for no effect and ±100 for the full control effect; nearly all actives have a fitted effect of over 55% in size
Target sequence (A8B2U2 whole entry, looked up): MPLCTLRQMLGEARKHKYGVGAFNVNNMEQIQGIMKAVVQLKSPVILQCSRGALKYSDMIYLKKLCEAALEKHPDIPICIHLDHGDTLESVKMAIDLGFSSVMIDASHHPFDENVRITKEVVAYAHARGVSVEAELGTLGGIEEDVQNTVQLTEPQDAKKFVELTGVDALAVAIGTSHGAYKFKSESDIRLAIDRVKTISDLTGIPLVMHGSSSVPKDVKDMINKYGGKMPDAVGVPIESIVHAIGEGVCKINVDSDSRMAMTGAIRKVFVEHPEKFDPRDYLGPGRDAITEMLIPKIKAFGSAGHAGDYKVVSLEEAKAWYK
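Giardia FBPA (40 nM reagent) was preincubated 10 min at RT with compound (up to 57.5 uM final), then substrate plus GAPDH/TPI/NAD/arsenate coupling system with diaphorase/resazurin was added; resorufin fluorescence (525/598 nm) was read after 20 min.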
Cycloheximide cs: Cycloheximide Counterscreen for Small Molecule Inhibitors of Shiga Toxin | cell reporter, cycloheximide protein synthesis inhibition counterscreen | max response, % | 300,000 compounds, 12% hits; in the data active = max response mostly above about 13%, no sharp cut-off; inactive = mostly below about 14%; also: read at 38.3 µM for the half of the compounds with a filed dose; 0% is about no effect
The depositor's hits bear a star; ? = inconclusive; / = no result shown; + = active, no number; ! = not active in a repeat; [ ] = another dose, or the depositor's remark. Many of the other results were omitted from the sample, so hits are more common in it than they were. Unless noted, calls follow the shape of the dose curve; as a rule, active = well fitted curve in the direction sought with a large enough effect; inconclusive = small, poorly fitted or top-dose-only effect, or another doubt; inactive = no such curve, though single readings can be large; an effect the other way counts as inactive or inconclusive.

SMILES | Shiga inhibitor | LmPK inhibitor | Tb PYK inh | Sm TGR block | Giardia FBPA inh | Cycloheximide cs
NCCO/C=C/[C@H](N)C(=O)O | / | / | 2.0% | / | / | /
N#Cc1ccccc1OCC(=O)Nc1ccc2c(c1)OCO2 | / | / | 7.6% | / | / | /
Cc1ccc2nc(NC(=O)CCn3cccc3)sc2c1 | 53.0* | -13.3% | 2.1% | -8.6% | 2.7% | 22.5*
O=C(/C=C/c1ccco1)OCc1nnc(-c2ccc(Cl)cc2)o1 | 6.6 | 22.4% | 7.4% | 11.2µM* | -0.1% | 12.8
CCOC(=O)N1CCN(c2cc(N(C)CCO)c([N+](=O)[O-])c3nonc23)CC1 | -10.1 | 2.1% | 3.1% | 35.5µM* | -16.8% | -0.8
COc1ccc(NC(=O)N2CC3(CCN(S(C)(=O)=O)CC3)C2)cc1 | / | / | 1.4% | / | -4.7% | /
Cc1ccc(N(CC(=O)NC2CCCC2)C(=O)c2nsc(Cl)c2Cl)cc1 | 28.8* | 10.7% | 5.2% | 0.7% | -8.1% | 30.2*
COC(=O)[C@@H]1CC[C@H](C)[C@@H](c2ccc(C)cc2)N1C(=O)c1ccc(/C=N\O[C@@H](C)c2cc(-c3c(C)cc(C)cc3C)no2)cc1 | / | / | / | / | -0.1%[12.9 µM] | /
COc1ccccc1OCC(=O)N(Cc1nc(-c2ccccc2)no1)C1CCCCC1 | 42.9 | -0.9% | 1.3% | 4.6% | -3.4% | 15.1*
O=C(NCCCc1ccccc1)C1CCC(=O)N(Cc2ccc(Cl)cc2)C1 (configuration not stated) | 38.2* | -3.9% | 1.0% | -2.6% | 2.9% | 35.5*
O=C(OC1CCOC1=O)c1ccc(CO)cc1 (configuration not stated) | 17.5 | 0.7% | -3.3% | 7.7% | 13.3% | -2.9
Clc1ccc2nc(CN3CCCc4ccccc43)cn2c1 | 56.3* | -2.8% | 0.7% | ? | ? | 23.3*
CCOc1ccc(CCNC(=O)C2CCN(c3ncnc4c3nc3n4CCCCC3)CC2)cc1 | / | / | 4.1% | -11.4% | / | /
Cc1cc2nn(-c3ccccc3)nc2cc1NC(=O)COc1ccc(Cl)cc1 | / | / | -2.9% | ? | / | /
COC(=O)c1c(OC)cc2c(c1C)Oc1c(Cl)c(OC(C)=O)c(Cl)c(C)c1C(=O)O2 | / | / | / | / | 18.3% | /
CCOCCCNC(=S)Nc1ccc2nc(N3CCCC3)cc(C)c2c1 | -2.2 | 2.3% | 4.6% | 50.1µM* | -12.0% | -6.8
Cn1nnc(-c2ccc(OCc3ccccc3F)cc2)n1 | 94.1* | ? | -19.2% | 5.4% | 1.8% | 44.4*
CCOc1ccc2nc(NC(=O)c3ccc(OCC4CCCO4)cc3)sc2c1 (configuration not stated) | 35.8* | -1.7% | -2.3% | -2.4% | -4.7% | 34.6*
O=c1[nH]c(=S)[nH]c(O)c1N=Nc1cccc(S(=O)(=O)N2CCOCC2)c1 | 4.2 | -0.8% | -8.6% | -2.8% | -29.5% | 5.2
O=C(Nc1ccccn1)Nc1cccs1 | 38.0* | -11.4% | 0.0% | 6.0% | -6.7% | 36.3*
CS/C(=C\[N+](=O)[O-])Nc1ccc(OC(F)(F)F)cc1 | -8.5 | 1.2% | -6.6% | 0.282µM* | 6.3% | 11.9
COc1ccccc1CNS(=O)(=O)c1cccs1 | 1.3 | 3.1% | -5.1% | -14.2% | 2.7% | 3.3
Cc1ccc(C)c(N(C)C(=O)C2CCN(c3ncnc4c3nc3n4CCCCC3)CC2)c1 | / | / | 0.0% | 20.6% | / | /
Cc1ccc(NC(=O)C2CCN(S(=O)(=O)c3cccnc3)CC2)cc1C | -9.7 | -0.9% | 0.9% | 8.7% | 0.9% | -0.6
Cc1cc(NC(=S)NC(=O)c2ccco2)c2ccccc2n1 | -4.3 | 2.4% | 6.7% | ? | -26.7% | 2.0
SMILES | Shiga inhibitor | LmPK inhibitor | Tb PYK inh | Sm TGR block | Giardia FBPA inh | Cycloheximide cs
CCNc1nc(Cl)nc(NC2CCCCC2)n1 | / | 0.6% | 3.0% | 7.8% | -0.6% | 21.3*
Cn1cccc1Cc1nnc(SCC(=O)NCC2CCCO2)n1CCc1ccccc1 (configuration not stated) | -4.6 | -1.3% | -10.2% | -10.1% | 11.0% | -3.2
C/C=C(\C)CN1CCC(n2nccc2NC(=O)c2ccc(OC)cc2)CC1 | -17.8 | -3.2% | -1.0% | -1.0% | / | 3.8
Nc1nc(-c2ccc(Br)s2)c(Br)s1 | 62.7* | 3.7% | -12.8% | -0.7% | 7.4% | 37.9*
Cc1ccc(C)c(Cn2c(SCC(=O)NCc3ccccc3)nc3ccccc32)c1 | / | / | -1.1% | 6.6% | / | /
Cn1cc(C(=O)N/N=C/C(Br)=C\c2ccccc2)ccc1=O | -4.1 | -10.0% | 2.0% | 1.4% | 4.8% | -1.4
O=C1NC(=O)N(Cc2ccccc2)C(=O)/C1=C\N1CCCc2ccccc21 | 65.2 | 1.1% | -3.7% | ? | ? | 27.9*
O=C(O)c1cc(N/N=C/c2ccc3c(c2)OCCO3)ccc1Cl | 116.0* | 4.5% | -7.0% | -19.2% | -0.4% | 109.2*
O=C(CSc1cccc[n+]1[O-])Nc1cc2c(cc1Cl)C(=O)c1ccccc1C2=O | 81.5* | 0.9% | -13.8% | -5.4% | -3.1% | 26.4*
C=CCCC(=O)N1CCC(n2nccc2NC(=O)c2ccc(OC)cc2)CC1 | 33.1 | 0.8% | 1.1% | 2.7% | / | 37.3*
Cc1ccc(-c2nc3ccccn3c2NCc2ccc3c(c2)OCO3)cc1 | 54.2* | -28.8% | 0.4% | 0.0% | -16.4% | 45.0*
CC(=O)c1ccc(NC(=O)c2cc(CC(C)C)on2)cc1 | + | 1.4% | 2.1% | 3.6% | -0.1% | 18.1*
COc1ccc(C(=O)CCS(=O)(=O)c2ccc(C)cc2)cc1OC | -11.0 | -9.9% | -4.3% | 0.447µM* | 1.1% | -3.2
Cn1cccc1Cc1nnc(SCC(=O)NCc2ccccc2Cl)n1-c1ccc(F)cc1 | 17.0 | -6.5% | 1.2% | 0.0% | -0.6% | -2.8
Cc1cccc(NC(=O)c2ccc3c(c2)CCN3S(C)(=O)=O)c1C | / | -1.4% | -1.3% | -0.3% | 0.1% | 18.1*
COc1ccc(N(C(=O)Cn2nnc3ccccc32)C(C(=O)NCc2ccccc2)c2ccc(F)cc2)cc1 (configuration not stated) | / | / | 0.9% | -1.7% | / | /
O=C(Nc1cc(F)ccc1F)c1cc2nc(-c3ccco3)cc(C(F)(F)Cl)n2n1 | / | / | 0.2% | 22.4µM* | / | /
CCN1CCC(N(Cc2ccc3c(c2)OCO3)C(=O)Nc2cc(F)ccc2F)CC1 | / | / | 0.5% | -9.1% | / | /
CN1OC[C@@H]2CN(C(=S)NCCc3ccccc3)[C@H](c3ccccc3Br)C[C@@H]21 | / | / | 0.9% | / | / | /
CN(Cc1ccccc1)C(=O)c1ccccc1N(C)S(=O)(=O)c1ccccc1 | / | / | -1.5% | -7.6% | / | /
C=Cc1ccc(Cn2c(C)c(C(=O)NCc3cccc(C)c3)sc2=O)cc1 | / | / | -11.6% | / | / | /
